# ALOX12 inh: blocks human arachidonate 12S-lipoxygenase; P18054; purified 12hLO, xylenol orange hydroperoxide absorbance; Potency, µM (top dose mostly 108 µM), for the others: at the highest dose activity change, negative = inhibition, actives largely listed as inhibitors; actives 1.1% (n = 580,000); note: % is set by controls: 0 for no effect and ±100 for the full control effect
# Target sequence (P18054 whole entry, looked up): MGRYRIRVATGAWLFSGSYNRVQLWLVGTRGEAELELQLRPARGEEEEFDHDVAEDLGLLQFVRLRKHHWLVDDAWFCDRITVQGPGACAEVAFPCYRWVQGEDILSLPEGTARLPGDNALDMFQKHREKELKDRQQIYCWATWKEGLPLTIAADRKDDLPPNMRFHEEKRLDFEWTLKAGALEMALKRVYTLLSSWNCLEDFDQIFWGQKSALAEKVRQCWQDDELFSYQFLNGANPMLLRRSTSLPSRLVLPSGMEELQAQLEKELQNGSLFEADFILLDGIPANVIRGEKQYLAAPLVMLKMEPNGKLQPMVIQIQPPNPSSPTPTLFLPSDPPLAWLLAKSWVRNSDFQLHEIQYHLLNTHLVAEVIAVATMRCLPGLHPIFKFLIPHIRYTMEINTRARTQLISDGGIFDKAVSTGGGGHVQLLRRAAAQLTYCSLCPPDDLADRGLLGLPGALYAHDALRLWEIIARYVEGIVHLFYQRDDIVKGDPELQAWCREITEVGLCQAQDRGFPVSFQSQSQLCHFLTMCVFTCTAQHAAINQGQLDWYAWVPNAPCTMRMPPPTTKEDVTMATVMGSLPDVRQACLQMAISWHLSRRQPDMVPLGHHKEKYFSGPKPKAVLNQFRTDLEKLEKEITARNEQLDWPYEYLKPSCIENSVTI
#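 Purified human 12hLO at 150 nM in 25 mM Hepes, 0.01% Triton X-100, pH 7.0, preincubated 15 min at room temperature with compound. Reaction started with 40 uM arachidonic acid, 30 min at room temperature. Hydroperoxide measured by Fe-xylenol orange, 573/405 nm absorbance ratio.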
# SW480 rereplic: induces DNA re-replication in SW480 colon adenocarcinoma cells; SW480 DNA re-replication, Hoechst DNA content imaging, 48 h; Potency, µM (series often up to 46.1 µM), inactives show top-dose re-replication activation, actives largely listed as activators; actives 1.8% (n = 340,000); note: % of control where 0% means no effect; nearly all actives have a fitted effect of over 55% in size
#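 DNA re-replication was detected as more nuclei of elevated Hoechst intensity after 48 hr exposure to compound (23 nL pinned per well of 250 cells).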
# PINK1 modulator: modulators of PINK1 expression | PINK1 immunofluorescence, high-content cytometry, 24 h | Potency, µM (doses to about 76.6 µM), for inactives: at the top dose activation (PINK1 increase), usual class: activators | actives 0.2% (n = 410,000) | AID 624263; active = well fitted activation curve with a large enough effect; inconclusive = small, poorly fitted or top-dose-only effect; cell line not stated here; note: % of control where 0% means no effect; nearly all actives have a fitted effect of over 65% in size
#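 Cells are seeded, rested 12 hours, then given compound at five concentrations or DMSO for 24 hours. After fixation, blocking and antibody staining, PINK1 amount and mitochondrial localization are scored; CCCP serves as control.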
# KB-3-1 cytotox: KB-3-1 parental cell cytotoxicity; Potency, µM (highest dose often 46.1 µM), usual class: cytotoxic; actives 1.4% (n = 400,000); KB-3-1 viability, CellTiter-Glo ATP luminescence, 72 h; note: % is set by controls: 0 for no effect and ±100 for the full control effect; nearly all actives have a fitted effect of over 60% in size
#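 Viability of parental KB-3-1 cells, measured by CellTiter-Glo luminescence, followed a 72 h incubation at 37 °C with pinned compounds in phenol-red-free DMEM containing 10% FBS.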
# MCF10A rerep: inducers of DNA re-replication in MCF 10A breast cells; MCF 10A DNA re-replication, Hoechst nuclear intensity, 48 h; Potency, µM (highest dose often 46.1 µM), without a hit: at the top dose activity, positive = re-replication, most hits filed as activators; actives 2.9% (n = 350,000); note: % of control where 0% means no effect; nearly all actives have a fitted effect of over 50% in size
# KB-V1 MDR tox: KB-V1 MDR subline cytotoxicity; KB-V1 MDR cells viability, CellTiter-Glo, 72 h; Potency, µM (series often up to 46.1 µM), most hits filed as cytotoxic; actives 3.4% (n = 400,000); note: % is set by controls: 0 for no effect and ±100 for the full control effect; nearly all actives have a fitted effect of over 60% in size
#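 KB-V1 MDR subline cells in DMEM (phenol-red free, 10% FBS) exposed to compounds in qHTS concentration series for 72 h at 37 degrees C. Viability read by CellTiter-Glo luminescence; concentration-effect curves fitted after normalization and correction.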
# Active calls of the source: *; i = inactive; ? = inconclusive; · = no result given; [ ] = another dose, or the depositor's remark. Only some compounds are listed: those with a hit (about 5.8% of all), similar ones and a draw of the others. Unless noted, calls come from the whole dose curve; as a rule, active = well fitted curve in the direction sought with a large enough effect; inconclusive = small, poorly fitted or top-dose-only effect, or another doubt; inactive = no such curve, though single readings can be large; an effect the other way counts as inactive or inconclusive. Potency is the fitted concentration of half-maximal effect.
SMILES,ALOX12 inh,SW480 rereplic,PINK1 modulator,KB-3-1 cytotox,MCF10A rerep,KB-V1 MDR tox
Cc1cccc2c(=O)c(-c3ccc4c(c3)OCO4)c(NC(=O)c3ccccc3F)oc12,-6%,·,·,·,·,·
Cc1ccc(-n2ncc3c(N4CCCC4)ncnc32)c(C)c1,-1%,-3%,·,i,9%,i
O=C1CC(Nc2ccc(N3CCOCC3)cc2)C(=O)N1c1ccccc1F (configuration not stated),16µM*,-13%,1%,i,-11%,?
CN(Cc1ccccc1)C(=O)c1ccccc1NC(=O)c1ccccc1,13%,-3%,-2%[38.3 µM],i,0%,23µM*
CCOc1cc(CNCCc2ccc(S(N)(=O)=O)cc2)ccc1OCc1ccc(Cl)cc1,?,?,-4%,?,?,?
O=C(CSc1nnnn1C1CC1)Nc1ccc(CN2CCCC2)cc1,10%,·,·,·,·,·
Cc1c(C(=O)N2CCOCC2)sc2nc(-c3ccccc3)cn12,0%,-9%,1%,i,-12%,23µM*
CCOC(=O)N1CCN(C(=O)c2ccc(Cn3c(=S)[nH]c4ccc(Br)cc4c3=O)cc2)CC1,2%,?,25µM*,?,4%,i
O=C(CCC[C@@H]1[C@H]2CCCN3CCC[C@@H](CN1C(=O)c1ccsc1)[C@@H]23)NCC1CC1,32%,·,·,·,·,·
COc1ccc(C(=O)N2CCC3(CC2)NCCc2c3[nH]c3ccccc23)cn1,39%,·,·,·,·,·
OC(CC#CCN1CCCCCC1)(c1ccccc1)c1ccc(-c2ccccc2)cc1 (configuration not stated),18µM*,·,·,·,·,·
Cc1[nH]n2c(=O)cc(-c3ccc([N+](=O)[O-])cc3)nc2c1-c1ccccc1,?,?,-1%,?,?,i
COc1ccc(C)cc1S(=O)(=O)N(C)CC(=O)NC1CCCC1,-12%,?,2%,i,2%,12µM*
O=C(N/N=C\c1cc(Cl)ccc1O)c1ccc(S(=O)(=O)N2CCCCC2)cc1,3%,7.3µM*,13%,?,15µM*,?
COc1cc2c(cc1OC)C(c1ccc(-c3cc(Cl)ccc3Cl)o1)=NCC2,·,16µM*,2%,?,?,5.2µM*
CCOC(=O)N1CCN(C(=O)CCN2C(=O)/C(=C\c3ccc(OC)c(OC)c3)SC2=S)CC1,0%,·,32µM*,i,·,?
Cc1nc(NCCC(C)C)sc1C(=O)NCc1ccco1,6%,·,·,·,·,·
CSc1cccc(NC(=O)O[C@@H]2CC[C@]3(C)C(CC[C@@H](O)[C@H]3CC(=O)NCc3ccccc3)[C@]2(C)CO)c1 (some centres not stated),23%,·,·,·,·,·
Cc1[nH]n(-c2ccccc2)c(=O)c1C(=O)c1ccccc1,?,-136%,0%,?,?,?
Cc1cc(C)nc(NC2=NCC(=O)N2c2ccc(Cl)cc2Cl)n1,35%,·,·,·,·,·
Cc1[nH]c(-c2ccc(F)cc2)cc1C(=O)N1CCN(c2cccc(Cl)c2)CC1,-11%,?,21%,i,9.2µM*,?
Cc1ccc(C)c(S(=O)(=O)N2CCCOC2CNC(=O)C(=O)NCc2ccco2)c1 (configuration not stated),-4%,8%,7%,?,-1%,23µM*
CC(C)(C)NC(=O)CN(Cc1cccs1)C(=O)c1csnn1,0%,-12%,-2%,i,1%,i
COc1ccc(-c2nc3cc(C)ccc3cc2CN2CCCC(C#N)C2)cc1OC (configuration not stated),33%,·,·,·,·,·
Cc1cc(SCC(=O)Nc2ccccc2C)nc(C)n1,4%,0%,3%,i,-1%,i
SMILES,ALOX12 inh,SW480 rereplic,PINK1 modulator,KB-3-1 cytotox,MCF10A rerep,KB-V1 MDR tox
CC(C)(CN1CCCCC1)NS(=O)(=O)c1ccc(Cl)cc1,0%,3%,3%,i,11%,i
CCC(=O)N(C(=O)CC)N1CCN(c2ccncc2S(=O)(=O)N2CCCCC2)CC1,i,0%,1%,0.029µM*,5%,i
Cc1cc(=O)[nH]c(SCC(=O)Nc2ccc(Br)cc2)c1C#N,?,2%,16µM*,?,?,?
CC(=O)N1CCN(CC(=O)Nc2ccccc2Sc2ccc(Cl)cc2)CC1,-23%,2%,1%,?,9%,5.8µM*
COc1ccc(NC(=O)c2cccc(OC(F)F)c2)cc1Cl,-42%,-1%,0%,i,4%,15µM*
CC1=CC(C)(C)Nc2ccc(OC(=O)CCN3C(=O)c4ccccc4C3=O)cc21,-1%,9.2µM*,-1%,?,6.5µM*,?
O=C1C2C3C=CC(C3=C(c3ccccc3)c3ccccc3)C2C(=O)N1CCO (configuration not stated),0%,-3%,-4%,i,3%,21µM*
CC(C)(C)C(=O)/C(=C/c1ccc(Cl)cc1)n1cncn1,0%,?,-2%,?,6.5µM*,?
COc1cc(Cl)ccc1NC(=S)N(CCCN1CCOCC1)Cc1cn(C)c2ccccc12,2%,?,-3%,?,?,i
Cc1ccc(-n2c(C)cc(/C=c3/sc4nc5ccccc5n4c3=O)c2C)cc1,·,1%[9.22 µM],10%,i,9.2µM*,i
Cc1nc(-n2ccc3nc4ccn(C5CCCCCC5)c(=O)c4cc3c2=O)n[nH]1,56%,·,·,·,·,·
COc1cc(/C=C(\C#N)c2ccccn2)cc(OC)c1O,?,?,7%,7.3µM*,?,?
Cc1c(C(=O)N2CCN(c3ccc(C(F)(F)F)cn3)CC2)oc2ccccc12,0%,-6%,-1%,i,23µM*,i
CC(NC(=O)COC(=O)c1cn(-c2ccccc2)nc1-c1cccs1)c1ccccc1 (configuration not stated),?,6%,-3%[38.3 µM],i,?,21µM*
O=C(N/N=C/C=C\c1ccccc1[N+](=O)[O-])c1ccco1,?,26µM*,2%,i,?,i
Cc1ccc(OCC(=O)Nc2ccc(O)c(-c3nc4cc(C)c(C)cc4o3)c2)cc1,·,·,-1%,?,·,i
COC(=O)CSc1ncn(-c2nc(NC(C)C)nc(N(C)C)n2)n1,12%,·,·,·,·,·
c1ccc2c(c1)CCN(c1nc3cc4c(cc3s1)OCCO4)C2,?,4%,1%,?,15µM*,?
Cc1cc(C(=O)OCC(=O)Nc2cccc(C)c2C)c2ccccc2n1,42%,·,·,·,·,·
CCOc1cccc(NC(=O)C2CC(=O)N(CC)C(=Nc3ccc(F)cc3)S2)c1 (configuration not stated),-14%,·,-1%,i,·,?
Cc1cnc(CCNC(=O)CC(C)C)n1Cc1ccc(F)cc1,37%,·,·,·,·,·
N#CC1=C(N)Oc2cc(N)ccc2C1C1CC=CCC1 (configuration not stated),-9%,16µM*,8%,?,6.5µM*,6.5µM*
O=C(COC(=O)COc1ccc2ccccc2c1)Nc1ccccc1,0%,·,·,·,·,·
